Laboratory results: publication PMC7862700, “An all-to-all approach to the identification of sequence-specific readers for epigenetic DNA modifications on cytosine”

Legend:
Assay in all cases: DAPPL (digital affinity profiling via proximity ligation, sequencing); 10 mM Tris-HCl pH 7.5, 50 mM NaCl, 1 mM DTT, 4% glycerol, room temperature, 30 min; GST-TFs on glutathione beads, 16-mer random dsDNA library, 0.1% formaldehyde crosslink after washing; high values mean tight binding
[1] = target: T1, FLI1 (Homo sapiens, UniProt Q01543 1-452); conditions: protein: recombinant; tags: N-terminal GST; dsDNA, one strand shown
T1 sequence: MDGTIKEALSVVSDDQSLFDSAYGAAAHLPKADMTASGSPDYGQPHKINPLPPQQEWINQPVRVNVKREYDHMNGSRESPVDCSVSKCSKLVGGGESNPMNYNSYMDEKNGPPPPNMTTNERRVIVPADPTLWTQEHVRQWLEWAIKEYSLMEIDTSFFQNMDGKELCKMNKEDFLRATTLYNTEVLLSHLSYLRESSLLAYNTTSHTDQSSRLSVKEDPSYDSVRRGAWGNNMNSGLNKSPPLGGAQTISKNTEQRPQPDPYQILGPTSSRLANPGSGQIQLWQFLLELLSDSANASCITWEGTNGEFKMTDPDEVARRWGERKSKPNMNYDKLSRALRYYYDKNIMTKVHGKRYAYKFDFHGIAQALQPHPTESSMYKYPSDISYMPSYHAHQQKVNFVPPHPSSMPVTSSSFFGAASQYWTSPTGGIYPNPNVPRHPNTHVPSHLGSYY
Outline: (§1)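 In yeast, human transcription factors were expressed with a GST fusion, then pulled down on glutathione beads and given DNA barcodes. Pooled with a tag-only sample, they were exposed to 200 nmole of a 16-mer random double-stranded DNA library (Tris/NaCl/DTT/glycerol buffer, room temperature, 30 min), washed, crosslinked with 0.1% formaldehyde, proximity-ligated using BsaI/T4 ligase for 1 h at 37 °C, PCR-amplified and read on an Illumina NextSeq500. Each hexamer's frequency of reads for a factor, divided by the matching frequency for the tag-only sample, gives the binding signal.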

[2] = target: T2, ELK1 (Homo sapiens, UniProt P19419 1-428); conditions: protein: recombinant; tags: N-terminal GST; dsDNA, one strand shown
T2 sequence: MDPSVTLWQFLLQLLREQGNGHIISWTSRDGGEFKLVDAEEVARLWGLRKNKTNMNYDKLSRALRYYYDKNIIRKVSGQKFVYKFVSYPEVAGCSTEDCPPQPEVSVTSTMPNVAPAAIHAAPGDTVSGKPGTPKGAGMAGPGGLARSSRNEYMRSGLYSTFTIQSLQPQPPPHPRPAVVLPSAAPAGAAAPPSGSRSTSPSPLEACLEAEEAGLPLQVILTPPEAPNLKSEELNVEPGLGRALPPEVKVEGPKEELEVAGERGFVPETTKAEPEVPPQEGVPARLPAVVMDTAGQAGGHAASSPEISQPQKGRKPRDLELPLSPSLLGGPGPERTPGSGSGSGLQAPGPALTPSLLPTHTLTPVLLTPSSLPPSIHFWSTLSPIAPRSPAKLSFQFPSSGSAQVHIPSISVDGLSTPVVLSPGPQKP
Outline: as §1

[3] = target: T3, GABPA (Homo sapiens, UniProt Q06546 1-454); conditions: protein: recombinant; tags: N-terminal GST; dsDNA, one strand shown
T3 sequence: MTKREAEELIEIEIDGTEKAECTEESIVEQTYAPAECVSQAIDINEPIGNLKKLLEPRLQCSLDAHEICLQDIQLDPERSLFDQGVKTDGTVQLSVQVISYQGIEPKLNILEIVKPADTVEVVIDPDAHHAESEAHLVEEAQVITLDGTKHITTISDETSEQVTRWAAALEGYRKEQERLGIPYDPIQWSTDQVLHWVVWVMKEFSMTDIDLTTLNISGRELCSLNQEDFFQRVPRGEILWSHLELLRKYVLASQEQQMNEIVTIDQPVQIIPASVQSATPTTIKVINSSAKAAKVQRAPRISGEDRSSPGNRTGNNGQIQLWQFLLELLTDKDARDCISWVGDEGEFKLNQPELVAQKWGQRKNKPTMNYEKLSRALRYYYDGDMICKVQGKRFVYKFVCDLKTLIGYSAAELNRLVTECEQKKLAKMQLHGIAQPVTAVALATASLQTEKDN
Outline: as §1

[4] = target: T4, ERG (Homo sapiens, UniProt P11308 1-479); conditions: protein: recombinant; tags: N-terminal GST; dsDNA, one strand shown
T4 sequence: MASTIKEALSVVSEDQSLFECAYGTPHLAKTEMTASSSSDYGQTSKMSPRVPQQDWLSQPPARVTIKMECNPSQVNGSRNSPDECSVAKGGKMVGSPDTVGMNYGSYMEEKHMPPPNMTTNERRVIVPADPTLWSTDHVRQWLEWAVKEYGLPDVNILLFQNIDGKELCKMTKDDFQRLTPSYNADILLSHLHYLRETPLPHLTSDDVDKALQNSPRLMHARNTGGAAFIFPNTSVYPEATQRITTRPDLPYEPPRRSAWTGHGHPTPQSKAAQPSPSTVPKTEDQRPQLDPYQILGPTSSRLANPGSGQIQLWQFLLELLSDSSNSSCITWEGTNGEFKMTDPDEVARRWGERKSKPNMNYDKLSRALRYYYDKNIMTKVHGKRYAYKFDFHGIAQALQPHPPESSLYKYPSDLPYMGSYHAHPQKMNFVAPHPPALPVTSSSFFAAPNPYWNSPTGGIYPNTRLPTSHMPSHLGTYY
Outline: as §1

[5] = target: ELF1 (Homo sapiens, UniProt P32519 1-619); conditions: protein: recombinant; tags: N-terminal GST; dsDNA, one strand shown
Outline: as §1

[6] = target: T5, EHF (Homo sapiens, UniProt Q9NZC4 1-300); conditions: protein: recombinant; tags: N-terminal GST; dsDNA, one strand shown
T5 sequence: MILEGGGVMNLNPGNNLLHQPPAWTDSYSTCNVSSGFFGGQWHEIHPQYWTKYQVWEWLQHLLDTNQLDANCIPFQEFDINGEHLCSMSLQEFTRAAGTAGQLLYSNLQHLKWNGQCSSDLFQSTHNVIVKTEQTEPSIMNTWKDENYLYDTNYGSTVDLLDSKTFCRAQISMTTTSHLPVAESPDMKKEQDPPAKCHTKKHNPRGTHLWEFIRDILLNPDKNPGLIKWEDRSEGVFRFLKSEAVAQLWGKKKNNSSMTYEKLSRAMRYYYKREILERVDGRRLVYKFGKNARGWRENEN
Outline: as §1

[7] = target: SPI1 (Homo sapiens, UniProt P17947 1-270); conditions: protein: recombinant; tags: N-terminal GST; dsDNA, one strand shown
Outline: as §1

[8] = target: SPIB (Homo sapiens, UniProt Q01892 1-262); conditions: protein: recombinant; tags: N-terminal GST; dsDNA, one strand shown
Outline: as §1

[9] = target: T6, ELK3 (Homo sapiens, UniProt P41970 1-407); conditions: protein: recombinant; tags: N-terminal GST; dsDNA, one strand shown
T6 sequence: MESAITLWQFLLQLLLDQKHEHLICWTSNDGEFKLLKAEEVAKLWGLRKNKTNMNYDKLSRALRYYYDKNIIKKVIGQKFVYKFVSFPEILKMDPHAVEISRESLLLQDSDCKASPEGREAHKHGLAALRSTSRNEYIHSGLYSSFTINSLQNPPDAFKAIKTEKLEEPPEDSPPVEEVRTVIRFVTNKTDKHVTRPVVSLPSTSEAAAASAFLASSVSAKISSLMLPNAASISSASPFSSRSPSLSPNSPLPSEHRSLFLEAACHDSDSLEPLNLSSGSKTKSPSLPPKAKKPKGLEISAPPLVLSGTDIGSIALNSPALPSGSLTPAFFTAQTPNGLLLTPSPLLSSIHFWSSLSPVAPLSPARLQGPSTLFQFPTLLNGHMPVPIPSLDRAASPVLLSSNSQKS
Outline: as §1

[10] = target: T7, FEV (Homo sapiens, UniProt Q99581 1-238); conditions: protein: recombinant; tags: N-terminal GST; dsDNA, one strand shown
T7 sequence: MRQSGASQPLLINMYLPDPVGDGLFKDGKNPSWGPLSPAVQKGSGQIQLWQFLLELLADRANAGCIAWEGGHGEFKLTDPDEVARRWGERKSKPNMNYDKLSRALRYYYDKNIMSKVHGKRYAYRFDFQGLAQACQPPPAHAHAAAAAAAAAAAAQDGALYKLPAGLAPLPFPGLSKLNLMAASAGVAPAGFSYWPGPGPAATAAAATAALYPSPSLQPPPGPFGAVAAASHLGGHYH
Outline: as §1

[11] = target: ETV5 (Homo sapiens, UniProt P41161 1-510); conditions: protein: recombinant; tags: N-terminal GST; dsDNA, one strand shown
Outline: as §1

[12] = target: HSF1 (Homo sapiens, UniProt Q00613 1-529); conditions: protein: recombinant; tags: N-terminal GST; chain copies: 3; dsDNA, one strand shown
Outline: as §1

[13] = target: T8, SPIC (Homo sapiens, UniProt Q8N5J4 1-248); conditions: protein: recombinant; tags: N-terminal GST; dsDNA, one strand shown
T8 sequence: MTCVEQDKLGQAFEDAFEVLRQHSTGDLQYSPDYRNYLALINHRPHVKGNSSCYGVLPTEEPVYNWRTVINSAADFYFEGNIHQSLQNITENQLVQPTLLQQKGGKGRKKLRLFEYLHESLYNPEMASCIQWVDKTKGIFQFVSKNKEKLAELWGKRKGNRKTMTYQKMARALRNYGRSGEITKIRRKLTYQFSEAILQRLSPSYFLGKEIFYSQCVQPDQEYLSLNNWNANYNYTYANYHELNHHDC
Outline: as §1

[14] = target: ELF4 (Homo sapiens, UniProt Q99607 1-663); conditions: protein: recombinant; tags: N-terminal GST; dsDNA, one strand shown
Outline: as §1

[15] = target: T9, ELK4 (Homo sapiens, UniProt P28324-2 1-405); conditions: protein: recombinant; tags: N-terminal GST; dsDNA, one strand shown
T9 sequence: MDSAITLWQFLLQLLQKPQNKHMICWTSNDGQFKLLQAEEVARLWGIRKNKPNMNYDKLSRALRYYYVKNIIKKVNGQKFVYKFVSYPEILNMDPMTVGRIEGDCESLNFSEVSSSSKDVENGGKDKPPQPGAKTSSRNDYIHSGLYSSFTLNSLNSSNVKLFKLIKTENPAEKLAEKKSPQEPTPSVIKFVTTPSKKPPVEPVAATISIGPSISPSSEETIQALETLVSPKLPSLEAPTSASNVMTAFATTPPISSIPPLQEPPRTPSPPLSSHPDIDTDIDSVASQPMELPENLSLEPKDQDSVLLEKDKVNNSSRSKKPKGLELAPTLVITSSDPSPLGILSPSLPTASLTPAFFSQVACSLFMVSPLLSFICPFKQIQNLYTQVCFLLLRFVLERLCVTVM
Outline: as §1

[16] = target: T10, ETV2 (Homo sapiens, UniProt O00321 1-342); conditions: protein: recombinant; tags: N-terminal GST; dsDNA, one strand shown
T10 sequence: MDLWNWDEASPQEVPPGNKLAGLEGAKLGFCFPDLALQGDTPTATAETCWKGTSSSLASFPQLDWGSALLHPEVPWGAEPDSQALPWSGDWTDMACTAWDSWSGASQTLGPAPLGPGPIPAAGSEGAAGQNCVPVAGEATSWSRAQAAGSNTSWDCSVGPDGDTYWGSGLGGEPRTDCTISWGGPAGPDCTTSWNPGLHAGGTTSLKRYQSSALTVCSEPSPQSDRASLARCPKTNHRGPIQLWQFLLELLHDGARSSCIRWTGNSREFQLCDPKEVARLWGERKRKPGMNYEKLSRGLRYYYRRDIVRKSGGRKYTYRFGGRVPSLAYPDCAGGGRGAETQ
Outline: as §1

[17] = target: T11, ELF3 (Homo sapiens, UniProt P78545 1-371); conditions: protein: recombinant; tags: N-terminal GST; dsDNA, one strand shown
T11 sequence: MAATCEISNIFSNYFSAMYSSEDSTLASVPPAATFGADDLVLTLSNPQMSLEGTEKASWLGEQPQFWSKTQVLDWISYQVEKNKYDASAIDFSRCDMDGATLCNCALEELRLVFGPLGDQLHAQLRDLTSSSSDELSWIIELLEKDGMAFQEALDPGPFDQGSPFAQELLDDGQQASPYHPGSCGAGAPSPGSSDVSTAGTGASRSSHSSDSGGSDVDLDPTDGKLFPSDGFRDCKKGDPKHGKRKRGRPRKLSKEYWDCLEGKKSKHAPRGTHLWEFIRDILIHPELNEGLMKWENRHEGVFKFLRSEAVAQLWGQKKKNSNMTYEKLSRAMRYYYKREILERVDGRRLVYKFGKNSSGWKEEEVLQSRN
Outline: as §1

[18] = target: CRX (Homo sapiens, UniProt O43186 1-299); conditions: protein: recombinant; tags: N-terminal GST; dsDNA, one strand shown
Outline: as §1

[19] = target: ETV1 (Homo sapiens, UniProt P50549 1-477); conditions: protein: recombinant; tags: N-terminal GST; dsDNA, one strand shown
Outline: as §1

ETV5, sequence (P41161 whole entry): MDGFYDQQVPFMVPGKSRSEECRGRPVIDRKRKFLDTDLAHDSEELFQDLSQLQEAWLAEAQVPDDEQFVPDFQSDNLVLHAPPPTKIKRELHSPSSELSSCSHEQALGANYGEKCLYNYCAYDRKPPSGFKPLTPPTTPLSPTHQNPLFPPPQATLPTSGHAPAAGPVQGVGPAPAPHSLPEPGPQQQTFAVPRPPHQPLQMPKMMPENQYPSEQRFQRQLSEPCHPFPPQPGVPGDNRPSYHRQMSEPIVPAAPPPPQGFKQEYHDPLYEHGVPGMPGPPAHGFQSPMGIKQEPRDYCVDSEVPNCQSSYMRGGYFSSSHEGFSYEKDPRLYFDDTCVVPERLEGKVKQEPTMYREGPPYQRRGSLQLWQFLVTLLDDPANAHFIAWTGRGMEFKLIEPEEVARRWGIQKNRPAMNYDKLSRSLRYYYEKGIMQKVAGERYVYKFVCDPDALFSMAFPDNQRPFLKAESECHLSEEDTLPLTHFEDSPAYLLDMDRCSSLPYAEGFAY
ETV1, sequence (P50549 whole entry): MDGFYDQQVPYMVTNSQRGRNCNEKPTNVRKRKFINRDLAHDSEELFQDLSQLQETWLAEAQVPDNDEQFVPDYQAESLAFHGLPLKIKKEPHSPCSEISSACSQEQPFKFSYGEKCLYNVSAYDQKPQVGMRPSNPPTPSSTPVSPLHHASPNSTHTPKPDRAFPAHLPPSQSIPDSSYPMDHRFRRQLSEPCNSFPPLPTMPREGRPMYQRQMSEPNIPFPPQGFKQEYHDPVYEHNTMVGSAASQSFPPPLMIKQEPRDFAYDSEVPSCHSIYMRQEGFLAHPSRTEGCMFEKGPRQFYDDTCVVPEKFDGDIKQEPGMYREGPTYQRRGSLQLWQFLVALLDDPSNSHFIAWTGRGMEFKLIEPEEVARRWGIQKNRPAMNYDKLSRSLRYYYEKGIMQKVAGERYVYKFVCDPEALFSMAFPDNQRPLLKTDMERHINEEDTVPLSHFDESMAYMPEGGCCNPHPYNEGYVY
CRX, sequence (O43186 whole entry): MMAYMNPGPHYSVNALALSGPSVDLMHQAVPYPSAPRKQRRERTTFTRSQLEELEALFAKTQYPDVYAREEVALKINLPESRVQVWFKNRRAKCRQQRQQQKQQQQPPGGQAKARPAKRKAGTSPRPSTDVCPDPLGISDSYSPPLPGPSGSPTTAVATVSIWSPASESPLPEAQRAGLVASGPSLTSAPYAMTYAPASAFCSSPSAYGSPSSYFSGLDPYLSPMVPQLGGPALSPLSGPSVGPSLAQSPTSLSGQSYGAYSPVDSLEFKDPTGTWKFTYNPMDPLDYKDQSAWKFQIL
ELF4, sequence (Q99607 whole entry): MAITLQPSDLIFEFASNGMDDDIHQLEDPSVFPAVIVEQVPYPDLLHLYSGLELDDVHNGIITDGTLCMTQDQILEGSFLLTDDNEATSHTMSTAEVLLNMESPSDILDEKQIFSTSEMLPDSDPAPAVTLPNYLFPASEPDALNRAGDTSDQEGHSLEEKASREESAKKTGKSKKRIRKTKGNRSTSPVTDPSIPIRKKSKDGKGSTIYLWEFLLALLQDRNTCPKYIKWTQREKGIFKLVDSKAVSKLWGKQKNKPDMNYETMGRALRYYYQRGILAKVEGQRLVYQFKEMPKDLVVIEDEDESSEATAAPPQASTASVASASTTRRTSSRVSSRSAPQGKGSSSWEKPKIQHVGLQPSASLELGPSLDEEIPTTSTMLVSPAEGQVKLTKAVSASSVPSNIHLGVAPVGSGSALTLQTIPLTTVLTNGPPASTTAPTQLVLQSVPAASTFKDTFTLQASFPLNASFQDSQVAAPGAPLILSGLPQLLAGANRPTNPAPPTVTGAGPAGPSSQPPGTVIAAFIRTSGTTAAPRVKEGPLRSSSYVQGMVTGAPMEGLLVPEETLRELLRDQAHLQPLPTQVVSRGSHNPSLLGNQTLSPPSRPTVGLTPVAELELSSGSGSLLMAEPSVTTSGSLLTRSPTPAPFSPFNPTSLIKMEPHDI
SPIB, sequence (Q01892 whole entry): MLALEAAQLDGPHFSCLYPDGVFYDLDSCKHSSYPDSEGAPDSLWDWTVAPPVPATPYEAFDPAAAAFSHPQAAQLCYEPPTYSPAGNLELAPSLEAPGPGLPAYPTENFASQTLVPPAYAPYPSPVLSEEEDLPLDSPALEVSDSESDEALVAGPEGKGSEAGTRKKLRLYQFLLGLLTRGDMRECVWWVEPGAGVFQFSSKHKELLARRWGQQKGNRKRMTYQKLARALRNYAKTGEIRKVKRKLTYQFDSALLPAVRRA
ELF1, sequence (P32519 whole entry): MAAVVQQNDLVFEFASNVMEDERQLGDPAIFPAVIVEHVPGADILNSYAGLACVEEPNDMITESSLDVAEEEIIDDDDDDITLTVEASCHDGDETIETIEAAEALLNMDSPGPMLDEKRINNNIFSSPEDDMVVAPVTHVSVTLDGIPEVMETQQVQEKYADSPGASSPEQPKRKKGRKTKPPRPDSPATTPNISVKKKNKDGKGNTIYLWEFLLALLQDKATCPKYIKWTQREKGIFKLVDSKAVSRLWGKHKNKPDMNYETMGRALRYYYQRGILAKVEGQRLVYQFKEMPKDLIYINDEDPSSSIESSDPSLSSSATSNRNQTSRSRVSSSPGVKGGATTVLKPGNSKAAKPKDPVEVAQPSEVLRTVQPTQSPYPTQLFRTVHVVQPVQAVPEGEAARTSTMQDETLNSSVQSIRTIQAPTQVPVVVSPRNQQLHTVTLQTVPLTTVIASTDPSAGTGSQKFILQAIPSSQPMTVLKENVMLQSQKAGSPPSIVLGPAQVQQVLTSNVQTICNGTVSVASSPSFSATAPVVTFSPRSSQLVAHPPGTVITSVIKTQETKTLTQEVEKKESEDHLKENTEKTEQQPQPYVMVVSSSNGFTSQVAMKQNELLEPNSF
HSF1, sequence (Q00613 whole entry): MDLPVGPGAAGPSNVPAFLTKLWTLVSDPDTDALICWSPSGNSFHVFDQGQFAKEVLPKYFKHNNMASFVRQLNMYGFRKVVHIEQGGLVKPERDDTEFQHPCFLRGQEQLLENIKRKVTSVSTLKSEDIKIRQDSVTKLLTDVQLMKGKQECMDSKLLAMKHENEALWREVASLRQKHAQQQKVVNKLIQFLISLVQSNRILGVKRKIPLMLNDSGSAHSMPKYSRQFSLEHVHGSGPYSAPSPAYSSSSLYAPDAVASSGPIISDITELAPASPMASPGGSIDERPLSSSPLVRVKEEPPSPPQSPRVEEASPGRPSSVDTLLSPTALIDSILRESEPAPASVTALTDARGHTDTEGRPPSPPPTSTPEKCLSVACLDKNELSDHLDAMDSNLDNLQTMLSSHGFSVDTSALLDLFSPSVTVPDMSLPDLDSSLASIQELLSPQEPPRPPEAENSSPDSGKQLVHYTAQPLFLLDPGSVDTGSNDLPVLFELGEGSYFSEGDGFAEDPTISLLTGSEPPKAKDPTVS

For TATCCT, the binding signal [1] was 1.7 fold enrichment (6-mer frequency, TF over GST control), the binding signal [2] was 1.79 fold enrichment (6-mer frequency, TF over GST control) and the binding signal [3] was 1.71 fold enrichment (6-mer frequency, TF over GST control). The binding signal [4] was 1.9 fold enrichment (6-mer frequency, TF over GST control), the binding signal [5] was 1.73 fold enrichment (6-mer frequency, TF over GST control) and the binding signal [6] was 1.81 fold enrichment (6-mer frequency, TF over GST control). The binding signal [7] was 1.74 fold enrichment (6-mer frequency, TF over GST control), the binding signal [8] was 1.8 fold enrichment (6-mer frequency, TF over GST control) and the binding signal [9] was 1.76 fold enrichment (6-mer frequency, TF over GST control). For the same sequence, the binding signal [10] was 1.94 fold enrichment (6-mer frequency, TF over GST control), the binding signal [11] was 1.95 fold enrichment (6-mer frequency, TF over GST control) and the binding signal [12] was 1.72 fold enrichment (6-mer frequency, TF over GST control). The binding signal [13] was 1.87 fold enrichment (6-mer frequency, TF over GST control), the binding signal [14] was 1.65 fold enrichment (6-mer frequency, TF over GST control) and the binding signal [15] was 1.83 fold enrichment (6-mer frequency, TF over GST control). The binding signal [16] was 1.93 fold enrichment (6-mer frequency, TF over GST control), the binding signal [17] was 1.59 fold enrichment (6-mer frequency, TF over GST control) and the binding signal [18] was 2.28 fold enrichment (6-mer frequency, TF over GST control). For the same sequence, the binding signal [19] was 1.72 fold enrichment (6-mer frequency, TF over GST control).
